Assay results taken from PubChem BioAssay (NCATS).
Results filed as inconclusive are left out. A number with no mark means an inactive call. Activity calls are given as the source filed them. Calls follow the shape of the dose curve; as a rule, active = well fitted inhibition curve with a large enough effect; inconclusive = small, poorly fitted or top-dose-only effect; inactive = flat fitted curve, though single readings scatter.

Test system: CRL-7250
Assay: Cytotoxic Profiling of Annotated Libraries Using Quantitative High-Throughput Screening (AID 1296008); also: nearly all actives have a fitted effect of over 60% in size
Settings: Five cell lines viability, CellTiter-Glo ATP luminescence, 48-72 h; max response: hits give low values
Outline: (§1)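 Cells exposed to compounds for 48 or 72 hr at 37 degrees Celsius. Viability read as ATP-coupled luminescence with CellTiter-Glo after 10 min at room temperature.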
% is scaled to controls: 0 for no effect and ±100 for the full control effect.

Row | SMILES | outcome | max response
1 | C[C@@H]1O[C@@H](O[C@H]2[C@H](OC(=O)[C@]34CCC(C)(C)C[C@H]3C3=CCC5[C@@]6(C)C[C@@H](O)[C@@H](O[C@@H]7O[C@H](CO)[C@@H](O)[C@H](O)[C@H]7O)[C@@](C)(CO)C6[C@H](O)C[C@@]5(C)[C@]3(C)CC4)OC[C@H](O)[C@@H]2O)[C@H](O)[C@H](O[C@@H]2OC[C@](O)(CO)[C@H]2O)[C@H]1O[C@@H]1OC[C@@H](O)[C@H](O[C@H]2O[C@H](C)[C@@H](O)[C@H](O)[C@@H]2O)[C@H]1O (stereo not given in full) | inactive | –
2 | CCC(C)/C=C(C)/C=C/C1=CC2=C(Cl)C(=O)C(C)(OC(C)=O)C(=O)C2=CN1C(CC(=O)O)C(=O)O (stereo not given) | – | 4.26%
3 | COc1cc(/C=C/C(=O)OCC2OC(OC3(CO)OC(CO)C(O)C3O)C(O)C(O)C2O)ccc1O (stereo not given) | – | 0.86%
4 | O=C(O)[C@H](Cc1ccccc1)Oc1ccc(-c2ccccc2)cc1 | – | -13.4%
5 | CN1CCN(C2=Nc3ccccc3Nc3ccc(O)cc32)CC1 | – | 2.24%
6 | CCNC(=O)OC1CCN(c2nncc3cc(OC)c(OC)cc23)CC1 | – | -1.25%

Test system: HaCat
Assay: as above
Settings: Five cell lines viability, CellTiter-Glo ATP luminescence, 48-72 h; max response: hits give low values
Outline: as §1

Row | SMILES | outcome | max response
7 | CC[C@@H]1[C@H]2CCCCN3C(=O)C[C@H]([C@@H]4[C@H]1OC(=O)[C@H]4C)[C@@H]23 | inactive | –
8 | Oc1ccc2c(-c3c(-c4ccccn4)nn4c3CCC4)ccnc2c1 | inactive | –
9 | CC1(C)CCCC2(C)c3c4c(c(=O)oc(=O)c3=CCC12)=CCC1C(C)(C)CCCC41C (stereo not given) | – | 0.0105%
10 | C[C@H]1[C@H](C)CC[C@]2(C(=O)O)CC[C@]3(C(=O)O)C(=CCC4[C@@]5(C)CC[C@H](O[C@@H]6O[C@@H](C)[C@H](O)[C@@H](O)[C@H]6O)C(C)(C)C5CC[C@]43C)[C@H]12 (stereo not given in full) | inactive | –
11 | CCC(C)C(=O)O[C@H]1C[C@](C)(O)[C@]23OC(C)(C)[C@H](C[C@H](OC(=O)c4ccccc4)[C@]2(COC(C)=O)[C@H]1OC(=O)C(C)CC)[C@H]3OC(C)=O (stereo not given in full) | inactive | –
12 | CC(C)=C1CC2C(CCC2(C)O)C(C)(O)CC1=O (stereo not given) | – | -16.7%
13 | CC(=O)c1[nH]cc(CCC(=O)O)c1CC(=O)O | inactive | –
14 | CC(=O)O[C@@H]1[C@@H](O)[C@H](C)O[C@@H](O[C@H]2[C@@H]3C=CO[C@@H](O[C@@H]4O[C@H](CO)[C@@H](O)[C@H](O)[C@H]4OC(C)=O)[C@@H]3[C@@]3(CO)O[C@@H]23)[C@@H]1OC(=O)/C=C/c1ccc(O)cc1 | inactive | –
15 | CC(=O)OC1C(O)C(C)(O)C(/C=C/C(=O)O)C2(C)CCCC(C)(C)C12 (stereo not given) | inactive | –
16 | C=C(CO)C(=O)O[C@H]1C[C@@]23O[C@@H]2CC/C(=C/[C@H]2OC(=O)C(=C)[C@H]12)CO[C@H]3O | inactive | –
17 | CC(C)C1CCC(CO)=CC1/C=C(\CO)C(=O)OCC1(O)CCC(C(C)C)C2C=C(C(=O)O)COC(=O)C21 (stereo not given) | – | -2.47%
18 | O=C(/C=C/c1ccc(O)cc1)OC[C@@]1(O)C=C[C@@H]2C(C(=O)O)=CO[C@@H](O[C@@H]3O[C@H](CO)[C@@H](O)[C@H](O)[C@H]3O)[C@@H]21 | inactive | –
19 | C=C1C(=O)O[C@@H]2/C=C(\C)CC/C=C(\C(=O)O[C@@H]3O[C@H](CO)[C@@H](O)[C@H](O)[C@H]3O)CC[C@@H]12 | inactive | –
20 | C=C[C@H]1[C@H](O[C@@H]2O[C@H](CO)[C@@H](O)[C@H](OC(=O)/C=C/c3ccc(O)c(OC)c3)[C@H]2O)OC=C2C(=O)OCC[C@]21O | inactive | –
21 | C[C@@H]1O[C@@H](O[C@H]2[C@H](OC(=O)[C@]34CCC(C)(C)C[C@H]3C3=CCC5[C@@]6(C)CC[C@H](O[C@@H]7O[C@H](CO[C@@H]8OC[C@H](O)[C@H](O)[C@H]8O)[C@@H](O)[C@H](O)[C@H]7O)C(C)(C)C6CC[C@@]5(C)[C@]3(C)C[C@H]4O)OC[C@@H](O)[C@@H]2O)[C@H](O)[C@H](O[C@@H]2OC[C@](O)(CO)[C@H]2O)[C@H]1O[C@@H]1OC[C@H](O)[C@H](O[C@@H]2OC[C@@H](O)[C@H](O)[C@H]2O)[C@H]1O (stereo not given in full) | inactive | –
22 | C=CCc1ccc(O[C@@H]2O[C@H](CO)[C@@H](O)[C@H](O)[C@H]2O)c(O[C@@H]2O[C@H](CO)[C@@H](O)[C@H](O)[C@H]2O)c1 | inactive | –
23 | C=C1CC2C(C)(CCC(=O)O)C(C(C)(C)O)CCC2(C)C2(C(=O)OC)C(=O)C(C)(O)C(=O)C12C (stereo not given) | inactive | –
24 | CC[C@H](C)[C@H](NC(=O)[C@H](Cc1ccc(O)cc1)NC(=O)[C@@H](N)C(C)C)C(=O)N[C@@H](Cc1cnc[nH]1)C(=O)N1CCC[C@H]1C(=O)N[C@@H](Cc1ccccc1)C(=O)O | inactive | –
25 | CC(=O)O[C@@H](C[C@@H]1C=C(C)C(=O)O1)[C@H](C)[C@H]1CCC2[C@@]3(C)CC[C@H](O[C@@H]4O[C@H](CO)[C@@H](O)[C@H](O)[C@H]4O[C@@H]4O[C@@H](C)[C@H](O)[C@@H](O)[C@H]4O)C(C)(C)C3CC[C@@]2(C)[C@@]12COC(=O)C2 (stereo not given in full) | inactive | –
26 | C/C=C1\[C@H](O[C@@H]2O[C@H](CO)[C@@H](O)[C@H](O)[C@H]2O)OC=C(C(=O)OCCc2ccc(O)cc2)[C@H]1CC(=O)OCCc1ccc(O)cc1 | inactive | –

Row | SMILES | outcome | max response
27 | C=C1CC/C=C(/CO)C(=O)C[C@@H]2[C@@H]1C[C@@]2(C)COC(C)=O | inactive | –
28 | C=C1CC[C@@H]2[C@](C)(CO)[C@H](O[C@@H]3O[C@H](CO)[C@@H](O)[C@H](O)[C@H]3O)CC[C@@]2(C)[C@@H]1C/C=C1/C(=O)OC[C@H]1O | inactive | –
29 | COc1c(C)c(OCC=C(C)C)cc2c1CNC2=O | inactive | –
30 | CC(C)=CCC/C(C)=C/CO[C@@H]1O[C@H](CO[C@@H]2O[C@@H](CO)[C@H](O)[C@H]2O)[C@@H](O)[C@H](O)[C@H]1O | inactive | –
31 | COc1cnc(-c2ccc(Cn3c(CC(C)(C)C(=O)O)c(SC(C)(C)C)c4cc(OC[C@@H]5Cc6ccccc6N5C(C)=O)ccc43)cc2)nc1 | inactive | –
32 | O=C(OCC1=CC(Cl)C(O)C(OC(=O)c2ccccc2)C1O)c1ccccc1 (stereo not given) | inactive | –
33 | CC12CC(O)C(O)C=C1c1cc(O)cc(O)c1C(=O)O2 (stereo not given) | inactive | –
34 | COc1ccc(C2(O)c3ccccc3NC(=O)C2OC)cc1 (stereo not given) | inactive | –
35 | C=C(C)C(O)COc1ccc(CC(=O)O)cc1 (stereo not given) | – | -1.96%
36 | CN1CCc2cc(Cl)c(O)cc2[C@@H](c2cccc3c2OCC3)C1 | – | -1.65%
37 | CC1(CO)CC(O)C2(C)CCC3(C)C(=CCC4C5(C=O)CCC(OC6OC(C(=O)O)C(O)C(O)C6OC6OC(C(=O)O)C(O)C(O)C6O)C(C)(C)C5CCC43C)C2C1 (stereo not given) | inactive | –
38 | O=C(O)c1ccnc2cc(-c3nc4ccccc4n3CCN3CCCCC3)sc12 | – | -0.587%
39 | CC1(C)CC[C@]2(C(=O)O)CC[C@]3(C)C(=CCC4[C@@]5(C)CC[C@H](O[C@@H]6O[C@H](C(=O)O)[C@@H](O)[C@H](O[C@@H]7O[C@H](CO)[C@H](O)[C@H](O)[C@H]7O)[C@H]6O[C@@H]6O[C@H](CO)[C@@H](O)[C@H](O)[C@H]6O)C(C)(C)C5CC[C@]43C)[C@@H]2C1 (stereo not given in full) | inactive | –
40 | C[C@@H]1O[C@@H](O[C@H]2[C@H](OC(=O)[C@]34CCC(C)(C)C[C@H]3C3=CCC5[C@@]6(C)C[C@@H](O)[C@@H](O[C@@H]7O[C@H](CO)[C@@H](O)[C@H](O)[C@H]7O)[C@@](C)(CO)C6[C@H](O)C[C@@]5(C)[C@]3(C)CC4)OC[C@H](O)[C@@H]2O)[C@H](O)[C@H](O[C@@H]2OC[C@](O)(CO)[C@H]2O)[C@H]1O[C@@H]1OC[C@@H](O)[C@H](O[C@H]2O[C@H](C)[C@@H](O)[C@H](O)[C@@H]2O)[C@H]1O (stereo not given in full) | – | 2.54%
41 | CCC(C)/C=C(C)/C=C/C1=CC2=C(Cl)C(=O)C(C)(OC(C)=O)C(=O)C2=CN1C(CC(=O)O)C(=O)O (stereo not given) | inactive | –
42 | COc1cc(/C=C/C(=O)OCC2OC(OC3(CO)OC(CO)C(O)C3O)C(O)C(O)C2O)ccc1O (stereo not given) | – | 2.88%
43 | O=C(O)[C@H](Cc1ccccc1)Oc1ccc(-c2ccccc2)cc1 | – | -11.4%
44 | CN1CCN(C2=Nc3ccccc3Nc3ccc(O)cc32)CC1 | inactive | –
45 | CCNC(=O)OC1CCN(c2nncc3cc(OC)c(OC)cc23)CC1 | – | -16.1%
